# The list is not random: actives were taken first. Their share in the collection is about 9.5%.
# Pf growth 96h: Primary qHTS for delayed death inhibitors of the malarial parasite plastid, 96 hour incubation; 6.9% of 320,000 active; Potency, µM (doses to about 28.7 µM), for inactives: at the highest dose activity change, negative = inhibition, most hits filed as inhibitors; P. falciparum luciferase reporter growth, 96 h; also: % is scaled to controls: 0 for no effect and ±100 for the full control effect
#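 P. falciparum expressing integrated firefly luciferase, in erythrocytes at 2% hematocrit, 0.05% parasitemia, incubated with compounds 96 h at 37 C, 5% CO2. Growth inhibition read as loss of luminescence; two-generation exposure targets delayed-death apicoplast inhibitors.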
# Pf growth 48h: Primary qHTS for delayed death inhibitors of the malarial parasite plastid, 48 hour incubation. P. falciparum luciferase growth in erythrocytes, 48 h. Potency, µM (top dose mostly 28.7 µM), for inactives: at the top dose activity change, negative = inhibition, hits mostly inhibitors. 5.9% of 310,000 active; also: % is scaled to controls: 0 for no effect and ±100 for the full control effect
#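 First compound was added to culture medium, then infected red cells at 0.1% parasitemia and 2% hematocrit (final). After incubation at 37 C under 5% CO2, luciferase detection reagent was dispensed and light output recorded.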
# RE007 growth inh: qHTS Assay for Inhibitors of the HIV-1 protein Vpr; 0.21% of 360,000 active; Potency, µM (doses to about 92.2 µM), inactives show top-dose activity change, negative = less growth, actives largely listed as inhibitors; S. pombe RE007 Vpr strain, BacTiter-Glo ATP luminescence, 24 h; active = well fitted falling curve with a large enough effect; inconclusive = small, poorly fitted or top-dose-only effect; inactive = no such curve, though single readings can be large or run the other way; also: % is scaled to controls: 0 for no effect and ±100 for the full control effect; nearly all actives have a fitted effect of over 50% in size
#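 Fission yeast RE007 carrying one integrated HIV-1 vpr copy, seeded at OD 0.01 in PMG+AL medium with 23 nL pinned compound. Grown 24 h at 30 degrees; viability read by BacTiter-Glo luminescence after 5 min.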
# SARS PLP yeast: qHTS of Yeast-based Assay for SARS-CoV PLP; Potency, µM (titrated, usually from 32.9 µM), inactives show at the top dose activity, positive = growth rescue, most hits filed as activators; S. cerevisiae expressing SARS-CoV PLpro, growth rescue; 0.19% of 330,000 active; calls by dose curve; also: 0% is about no effect; nearly all actives have a fitted effect of over 55% in size
# NS1 function inh: qHTS Assay for Inhibitors of Influenza NS1 Protein Function. Potency, µM (titrated, usually from 46.1 µM), without a hit: top-dose activity, positive = more growth. AID 2326, 2010. 0.4% of 270,000 active; calls by dose curve; also: actives are rising curves; nearly all actives have a fitted effect of over 50% in size
#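 OD600 was taken as the measure of yeast growth restored by compound in an NS1-expressing S. cerevisiae strain. Cells had been washed out of glucose medium and diluted 1:100 into galactose -URA medium, pH 6.0.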
# Active calls of the source: *; ? = inconclusive; / = no result shown; [ ] = remark or other dose. Unless noted, calls follow the shape of the dose curve; as a rule, active = well fitted inhibition curve with a large enough effect; inconclusive = small, poorly fitted or top-dose-only effect, or another doubt; inactive = no such curve, though single readings can be large or run the other way. Potency is read from the fitted curve at half-maximal effect.
SMILES,Pf growth 96h,Pf growth 48h,RE007 growth inh,SARS PLP yeast,NS1 function inh
Cc1ccc(NC2CCCN(C(=O)c3ccc4[nH]ccc4c3)C2)cc1C (stereo not drawn),13µM*,?,6%,2%,11%
CCCN1CCc2c(sc(NC(=O)CCS(=O)(=O)c3ccccc3)c2C(=O)OC)C1,13µM*,?,2%,-5%,15%
COc1cc(NC(=O)c2ccc3c(SCC(=O)O)c4c(nc3c2)CCCC4)cc(OC)c1OC,?,15%,-14%,2%,/
O=C(Nc1ccc(Cl)cc1)c1cc2c(cc1O)[nH]c1ccccc12,?,10µM*,-4%,-5%,-107%
CCN(Cc1cccc(F)c1)C(=O)c1ccc2ccccc2n1,6%,18%,4%,-1%,-10%
COc1ccc(Cc2noc(CN3CCN(Cc4cccc(Cl)c4)CC3)n2)cc1OC,8.3µM*,?,-6%,-1%,4%
C=C(C)CNC(=S)N/N=C/c1ccc([N+](=O)[O-])cc1,15%,12µM*,6%,4%,/
C[C@@H]1CN([C@@H](C)CO)C(=O)c2cc(NS(C)(=O)=O)ccc2O[C@@H](C)CCCCO[C@H]1CN(C)Cc1ccc2c(c1)OCO2,/,/,5%,/,/
COc1cccc(NC(=O)C(=O)NCCC2CCCCN2S(=O)(=O)c2cccs2)c1 (stereo not drawn),41%,32%,-10%,3%,/
CC(C)[C@H](N)C(=O)OCCOCn1cnc2c(=O)[nH]c(N)nc21,?,0%,7%[18.4 µM],/,/
Cc1cn([C@H]2C[C@H](O)[C@@H](CCC(=O)NCCc3cnc[nH]3)O2)c(=O)[nH]c1=O,/,/,4%,/,/
O=S(=O)(O)CCCc1cccc2ccccc12,/,/,/,/,0%
Cc1ccc(S(=O)(=O)N2CN(Cc3ccco3)c3nc4ccccc4nc32)cc1,?,?,-3%,-11%,9%
Cn1cc([C@@H]2C[C@H]3CN(Cc4cccc(Cl)c4)C(=O)[C@]34CCCN24)c(-c2ccccc2)n1,2.9µM*,40%,-4%,-2%,4%
COc1cc([N+](=O)[O-])cc(/C=N/NC(=O)c2ccc(NC(=O)c3ccc(C)cc3)cc2)c1O,13%,9%,-13%,0%,6%
COCCCNC(=O)C1CCN(C(=O)c2oc3cc4sc(N(C)C)nc4cc3c2C)CC1,?,10%,3%,45%,-7%
COc1ccc(OC)c(N(CCN2C(=O)c3ccccc3C2=O)C(=O)C2CCC(=O)C2C)c1 (stereo not drawn),/,/,-4%,/,/
COc1ccc(/C=C/c2nc3ccccc3c(=O)o2)cc1,178%,166%,-10%,2%,16%
CCCc1cc(=O)oc2cc(OCC(=O)Nc3ccc(S(N)(=O)=O)cc3)ccc12,52%,21%,2%,0%,8%
CCN1C(=NCc2cc(OC)c(OC)c(OC)c2)N[C@@H](c2cccc(F)c2)C(C(=O)OC)=C1C,10µM*,5.2µM*,/,8%,2%
O=C(CSc1nc2c(c(=O)n1-c1ccc(Cl)cc1)SCC2)Nc1nccs1,-8%,5.2µM*,-16%,5%,-21%
COc1cc(CNC(=O)c2cc(-c3cc(OC)ccc3Cl)n[nH]2)cc(OC)c1,/,/,8%,/,/
CCc1nnc(NC(=O)CSc2sc3c(O)cc(=O)[nH]c3c2C#N)s1,?,26%,-7%,0%,23%
CCOC(=O)N1CCC(NC(=O)c2cc(S(=O)(=O)N3CCCC3)cn2C)CC1,0.41µM*,7.4µM*,20%,1%,5%
COC(=O)CN1C(=O)Nc2ccc(Br)cc2C1c1ccccc1 (stereo not drawn),3.7µM*,-23%,23%,10%,-1%
SMILES,Pf growth 96h,Pf growth 48h,RE007 growth inh,SARS PLP yeast,NS1 function inh
COc1ccccc1CNC(=O)CCNS(=O)(=O)c1cccc2nonc12,88%,5%,-2%,-13%,17%
CCN(CC)C(=O)C1=C(C)N(Cc2ccc(C(C)(C)C)cc2)C(=O)C(CC(=O)NCCCCc2ccccc2)C1 (stereo not drawn),/,/,-3%,/,/
O=C(NCc1ccccc1)C(c1ccc(O)cc1)N(C(=O)Cn1nnc(-c2cccs2)n1)c1ccc2c(c1)OCCO2 (stereo not drawn),-8%,12µM*,8%,12%,?
O=C(c1ccc(Cl)c(Cl)c1)N1CCC(=O)N(C(COCc2cccc(C(F)(F)F)c2)Cc2ccccc2)CC1 (stereo not drawn),13µM*,?,4%,-24%,16%
Cc1ccc2[nH]c(CNC(=O)c3ccc(F)cc3)cc2c1,-12%,-6%,1%,3%,20%
O=C(CNc1cccc(S(=O)(=O)N2CCCC2)c1)Nc1ccc(F)cc1F,9.3µM*,8.3µM*,?,-1%,/
CCN1CCc2nc3ccccc3c(C(=O)Nc3ccc(NC(C)=O)cc3)c2C1,7%,1%,-6%,1%,-1%
